Consider twelve molecules from PubChem BioAssay (NCI).

The panel holds about 83,000 compounds, 20% with a hit somewhere; the sample as a whole holds those more often.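 Step 1: grow cells in 96-well plates. Step 2: add test compound at a single concentration. Step 3: incubate 48 h. Step 4: record percent growth.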 Values without a mark were called inactive. Calls of active or inactive are those of the source. How the source made its calls: active means growth percent below 10; inactive means the rest.

Some test systems named below: EKVX NSCLC; UO-31 renal; TK-10 renal; ACHN renal; CAKI-1 renal; A498 renal; CCRF-CEM leukemia; MOLT-4 leukemia; SN12C renal.
What all share (test): NCI-60 one-dose screen, 48 h (100 = growth as untreated, 0 = no growth, -100 = all killed)
Common to all, as to conditions: 10 µM unless noted

Turning to `Cn1cc(-c2cc(N)n3nc(-c4cn(C)c5ccccc45)cc3n2)c2cc(Cl)ccc21`, the growth with EKVX NSCLC is -31% (active); in the test on UO-31 renal, -88.5% (active); with TK-10 renal, -42.9% (active); in the test on ACHN renal, -28.2% (active); in the test with CAKI-1 renal, -82.5% (active); in the test with A498 renal, -24.8% (active). For the same molecule, the growth with CCRF-CEM leukemia is -5.76% (active); in the test on MOLT-4 leukemia it was -6.02% (active).
`Cc1ccc2c(N)c(C(=O)Nc3ccc(OC(F)(F)F)cc3)sc2n1`: the growth in the test with EKVX NSCLC was 26.9%; in the test on SN12C renal, 70.2%; in the test with UO-31 renal, 56.2%; in the test on TK-10 renal, 95.4%; with ACHN renal, 61.2%; in the test on CAKI-1 renal, 55.8%. The results for the growth in the test with A498 renal and with MOLT-4 leukemia were 119% and 63.1%, respectively.
On to `CC(=O)Oc1ccccc1C(=O)[Se]CC(=O)Nc1cccc(C(F)(F)F)c1`, for which the growth with EKVX NSCLC was -96.7% (active); in the test on SN12C renal, -80.3% (active); in the test with UO-31 renal, -85% (active); with TK-10 renal, -83.8% (active); with ACHN renal, -34.8% (active); in the test with CAKI-1 renal, -74.4% (active). Besides, the results for the growth in the test on A498 renal, with CCRF-CEM leukemia and with MOLT-4 leukemia were -61% (active), 24.6% and 11.7%, respectively.
With `COc1c(F)ccc(C(=O)Nc2ccc3nc(NC(=O)C4CCCN(S(=O)(=O)c5cccc(C(F)(F)F)c5)C4)sc3c2)c1F` (configuration not stated), the growth with EKVX NSCLC was 94.5%; in the test with SN12C renal it was 78.8%; with TK-10 renal, 102%; with ACHN renal, 83.6%; in the test with CAKI-1 renal, 83.1%; in the test on A498 renal, 101%. For the same molecule, the figures for the growth with CCRF-CEM leukemia and in the test on MOLT-4 leukemia were 88.7% and 44.9%, respectively.
In the case of `CN(C)c1ccnc(NCCCSC(c2ccccc2)(c2ccccc2)c2ccccc2)c1`, the growth is 35.5% in the test on EKVX NSCLC; 74.4% in the test on TK-10 renal; 53.3% in the test on ACHN renal; 30.8% in the test with CAKI-1 renal; 89.6% in the test on A498 renal; -26.3% (active) with CCRF-CEM leukemia. In addition, the growth with MOLT-4 leukemia is -8.29% (active).
For `CCOC(=O)COc1c(OC)c(OC)cc2oc(-c3cccc(C(=O)Nc4ccc(Cl)cc4)c3)cc(=O)c12`, the growth with EKVX NSCLC is 62.5%; in the test with SN12C renal, 58.3%; in the test on UO-31 renal, 28.1%; with TK-10 renal it was 87.7%; in the test with ACHN renal, 73.1%; in the test on CAKI-1 renal, 48.4%. The growth is 82.7% in the test on A498 renal, 31.1% with CCRF-CEM leukemia and 19.8% in the test on MOLT-4 leukemia.
For `CSc1ccccc1NC(=O)c1ccc2nn(/C(C#N)=C/c3ccccn3)nc2c1`, the growth in the test on EKVX NSCLC is -98.5% (active); in the test with SN12C renal, -59.2% (active); in the test with UO-31 renal, -100% (active); with TK-10 renal it was -98.4% (active); in the test on ACHN renal, -99% (active); in the test on CAKI-1 renal, -87.3% (active). The growth is 93.7% in the test on A498 renal, -34.7% (active) with CCRF-CEM leukemia and -22.3% (active) in the test with MOLT-4 leukemia.
With `COc1ccc(-c2nc3cc(C)ccc3n2CC(=O)N=Nc2c(O)[nH]c3ccc(Cl)cc23)cc1`, the growth is -49.5% (active) in the test with EKVX NSCLC; -62.6% (active) in the test with SN12C renal; 41.7% in the test on UO-31 renal; 21.6% in the test with TK-10 renal; 5.37% (active) in the test on ACHN renal; 33% in the test on CAKI-1 renal. For the same molecule, the growth with A498 renal was 101%; with CCRF-CEM leukemia, 54.9%; with MOLT-4 leukemia it was 11%.
As to `C#CCOc1cc(N(CC)CC)ccc1C(C(=O)NC(C)(C)C)N(C(=O)C1CCc2cc(F)ccc2O1)c1cc(C)cc(C)c1` (configuration not stated), the growth in the test with EKVX NSCLC is 33.3%; in the test with SN12C renal, 30.9%; in the test on UO-31 renal, 23.2%; with TK-10 renal, 50.3%; with ACHN renal, 22.7%; with CAKI-1 renal, 27.9%. The results for the growth with A498 renal, in the test on CCRF-CEM leukemia and in the test with MOLT-4 leukemia were 45.8%, 36.3% and 16%, respectively.
`COc1ccc(/C=C/c2nc3ccccc3c(=O)n2CC(=O)Nc2ccc(Cl)cc2)cc1`: the growth in the test with EKVX NSCLC was 89.3%; in the test with UO-31 renal, 79.5%; in the test on TK-10 renal it was 116%; in the test with ACHN renal it was 50.7%; in the test on CAKI-1 renal, 43.1%; in the test on A498 renal, 118%. The growth with CCRF-CEM leukemia is 108%; with MOLT-4 leukemia it was 82.2%.
As to `NS(=O)(=O)c1ccc(-n2cc(-c3cccc(NC(=O)c4cc(C(F)(F)F)cc(C(F)(F)F)c4)c3)nn2)cc1`, the growth was 63.8% in the test on EKVX NSCLC; 74.7% with SN12C renal; 102% with UO-31 renal; 72.9% in the test on TK-10 renal; 66.1% in the test on ACHN renal; 75.3% in the test on CAKI-1 renal. In addition, the values for the growth in the test with A498 renal, in the test with CCRF-CEM leukemia and with MOLT-4 leukemia were 152%, 75.4% and 75.1%, respectively.
For the molecule `O=C(N=Nc1c(O)[nH]c2ccc(Cl)cc12)c1ccc2nc(-c3ccccc3)[nH]c2c1`, the growth is 92.4% in the test with EKVX NSCLC; 42% with SN12C renal; 78.8% in the test with UO-31 renal; 143% with TK-10 renal; 68.4% in the test on ACHN renal; 89.3% with CAKI-1 renal. In addition, the growth with A498 renal is 137%; in the test with CCRF-CEM leukemia, 41.7%; in the test with MOLT-4 leukemia it was 27.3%.
